Assay results taken from PubChem BioAssay (EPA / NIEHS).
Active and inactive are the calls of the source. The calls were made as follows: active = hit-call score of the fitted dose curve at least 0.9, where 1 is the maximum; inactive = score below 0.9.

Test: STM_H9_OrnithineISnorm_perc: Stemina devTOX quickPredict H9 human embryonic stem cell (hESC)-based Assay for Ornithine (ORN) Metabolite Biomarker, Normalized (AID 2283712);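 also: ornithine released into spent medium during last day measured by mass spectrometry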
From the text: STM_H9_secretome utilizes undifferentiated H9 cells to measure relative changes in two metabolites, ornithine (ORN) and cystine (CYSS) in the secretome, targeting a critical drop in the ORN/CYSS ratio as a biomarker for developmental toxicity.STM_H9_OrnithineISnorm is one of 10 components calculated in the STM_H9_secretome assay. It measures the integrated area of the endogenous ornithine normalized to the spiked-in isotopically labeled standard and to the median value of the 0.1% DMSO neutral control treatment using UPLC-HRMS technology.Data from the assay component STM_H9_OrnithineISnorm_perc was analyzed at the assay endpoint STM_H9_OrnithineISnorm_perc in the positive analysis fitting direction relative to DMSO as the negative control and baseline of activity. Using a type of binding reporter, gain or loss-of-signal activity can be used to understand relative metabolite change.
H9 hESCs maintained in a pluripotent state were exposed to test compound for 72h with chemical replenishment with media replacement every 24h. Cell-conditioned media from the final 24-h treatment period was collected for analysis of the targeted biomarker, and cell viability of the corresponding cell layer was assessed. The chemical library was tested in blinded fashion. Each test plate included 1uM Methotrexate (MTX; Selleck Chemicals, Houston, Texas) as a positive reference, 5 nM MTX as a negative reference, 0.1% DMSO as the neutral (vehicle) control, and sample-level media blanks.H9 cell-conditioned media from the final 24-h treatment period was collected for analysis of the targeted biomarker and cell viability was measured from the corresponding cell layer. Cell viability was measured using the CellTiter-Fluor assay (Promega, Madison, Wisconsin) based on proteolytic cleavage of a substrate to fluorescent signal proportional to the number of living cells. The cell viability Relative Fluorescence Unit (RFU) was background corrected and normalized to mean RFU of the neutral control (0.1% DMSO). The collected H9-cell-conditioned media samples were processed for targeted biomarker analysis as described (Palmer et al., 2013). Briefly, spent media samples were deproteinized (40% acetonitrile) and processed for UPLC-HRMS. Data acquisition was performed using 4 separate UPLC-HRMS systems, consisting of an Agilent 1290 Infinity LC system (Agilent Technologies) interfaced with an Agilent high-resolution mass spectrometer (models G6520A, G6520B, G6530A, and G6224A). A Waters Acquity UPLC BEH Amide column (2.1mm x 50mm, 1.7lm particle size; Waters, Milford, Massachusetts) maintained at 40C was applied for separation of metabolites using a 6.5min solvent gradient with 0.1% formic acid in water and 0.1% formic acid in acetonitrile (1.0ml/min flow rate). Data were acquired using MassHunter Acquisition software (version B 04.00, Agilent Technologies). The extracted ion chromatogram (EIC) areas for ORN, CYSS, and their respective spike-in C13-standards were determined using the Agilent MassHunter Quantitative Analysis software, version B.05.00 or newer (Agilent Technologies), and data were normalized as described in Palmer et al. (2017).
With CC(C)CCCCCCc1ccc(O)cc1 the AC50 was 73.4 µM (active).
For C=CCOC(Cn1ccnc1)c1ccc(Cl)cc1Cl (stereo not given), the outcome was “inactive”.
For CCCCOC(=O)[C@@H](C)Oc1ccc(Oc2ccc(C(F)(F)F)cn2)cc1, the AC50 was 80.7 µM (active).
In the case of S=C(S)NCCNC(=S)S.[Mn+2].[S-]C([S-])=NCCN=C([S-])[S-].[Zn+2], the outcome was “inactive”.
For S=C([S-])NCCNC(=S)[S-].[Mn+2], the AC50 was 88.1 µM (active).
In the case of O=C(Nc1ccc([N+](=O)[O-])cc1Cl)c1cc(Cl)ccc1O, the outcome was “inactive”.
With CN(C)C(=O)Nc1ccc(Cl)c(Cl)c1 the outcome was “inactive”.
In the case of CCOC(=O)C(C)Oc1ccc(Oc2cnc3cc(Cl)ccc3n2)cc1 (stereo not given), the outcome was “inactive”.
For N[C@@H](Cc1cc(I)c(Oc2ccc(O)c(I)c2)c(I)c1)C(=O)O, the outcome was “inactive”.
In the case of CCCCOC(=O)C(C)Oc1ccc(Oc2ccc(C(F)(F)F)cn2)cc1 (stereo not given), the outcome was “inactive”.
For CCCN(CCC)c1c([N+](=O)[O-])cc(C(F)(F)F)c(N)c1[N+](=O)[O-], the outcome was “inactive”.
With C[C@]12C[C@H](O)[C@H]3[C@@H](CCC4=CC(=O)CC[C@@]43C)[C@@H]1CC[C@@H]2C(=O)CO the AC50 was 77 µM (active).
For C#CCOC(=O)[C@@H](C)Oc1ccc(Oc2ncc(Cl)cc2F)cc1, the AC50 was 65.5 µM (active).
In the case of CCSC(=O)N(CC(C)C)CC(C)C, the outcome was “inactive”.
For CCN(Cc1c(F)cccc1Cl)c1c([N+](=O)[O-])cc(C(F)(F)F)cc1[N+](=O)[O-], the AC50 was 17.2 µM (active).
With OB(O)O the outcome was “inactive”.
With COC(=O)c1ccc(I)cc1S(=O)(=O)NC(=O)Nc1nc(C)nc(OC)n1 the outcome was “inactive”.
In the case of COC(=O)CSc1cc(N=c2sc(=O)n3n2CCCC3)c(F)cc1Cl, the AC50 was 78.8 µM (active).
With CCNc1nc(N)nc(Cl)n1 the outcome was “inactive”.
In the case of O=C(c1ccc(O)cc1O)c1ccc(O)cc1O, the AC50 was 51.1 µM (active).
In the case of COC(=O)c1ccccc1C(=O)O, the AC50 was 0.00297 µM (active).
In the case of Oc1ccc(C(c2ccc(O)cc2)C(Cl)(Cl)Cl)cc1, the AC50 was 0.00653 µM (active).
In the case of CSC(=O)c1cccc2nnsc12, the AC50 was 80.2 µM (active).
In the case of Cc1nn(C)c(Oc2ccccc2)c1C=NOCc1ccc(C(=O)OC(C)(C)C)cc1, the AC50 was 0.0118 µM (active).
For CC(C)(c1ccc(O)cc1)c1ccc(O)cc1, the AC50 was 67.3 µM (active).
For CCCCC(CC)COC(=O)c1ccccc1C(=O)O (stereo not given), the AC50 was 341 µM (active).
In the case of N#CSCSc1nc2ccccc2s1, the AC50 was 17.2 µM (active).
For CCCCCOC(=O)COc1cc(N2C(=O)C3=C(CCCC3)C2=O)c(F)cc1Cl, the AC50 was 0.104 µM (active).
In the case of O=C(O)C1(C(=O)Nc2ccc(Cl)cc2Cl)CC1, the outcome was “inactive”.
With CC(C)(C)[C@@H](O)[C@@H](Cc1ccc(Cl)cc1)n1cncn1 the outcome was “inactive”.
